Sampled rows, rich in hits. Any-hit rate of the full collection: about 4.5%.
tim10-1 inh – tim10-1 yeast growth inhibition; S. cerevisiae tim10-1 ts strain growth, BacTiter-Glo, 24 h; inhibition, % at 20 µM; 330,000 compounds, 2.2% hits;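 active = inhibition of at least 40%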;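 also: mutant grown at 25 °C; 0% = DMSO wells with yeast and 100% = wells holding no yeast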
SKKanGAS inh – blocks kanamycin growth of S. pyogenes SKKanGAS strain. BacTiter-Glo, 6 h. inhibition, % at 7.5 µM. 300,000 compounds, 1.3% hits;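 active = mean replicate score, as percent of positive control median, at least 50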;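 also: strain carries kanamycin resistance gene driven by streptokinase promoter and grows in 40 µg/ml kanamycin; loss of luminescence reflects streptokinase promoter inhibition or plain growth inhibition; 0% = median of DMSO wells and 100% = positive control at its reference dose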
NALP3 yeast inh – inhibitors of NALP3 inflammasome in yeast. 330,000 compounds, 0.39% hits. inhibition, % at 10 µM. Yeast reconstituted NLRP3/ASC/caspase-1, beta-gal luminescence, 24 h;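 active = inhibition of 50% or more; inactive = inhibition below 50%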;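 also: plate controls were induced DMSO wells for no effect and uninduced yeast grown without galactose for full effect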
TIM10 inh – inhibits growth of TIM10 yeast strain. S. cerevisiae TIM10 strain growth, BacTiter-Glo luminescence, 24 h. inhibition, % at 10 µM. 330,000 compounds, 1.4% hits;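 active = inhibition of 40% or more at the single tested concentration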;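 also: wild-type TIM10 isogenic control strain grown at permissive 25 °C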
PfHsp90 yeast 2 – reduces growth (ATP signal) of yeast expressing P. falciparum Hsp90; S. cerevisiae expressing PfHsp90, BacTiter-Glo ATP, 48 h; yeast lacking PDR1 and PDR3 efflux regulators; 310,000 compounds, 0.32% hits; inhibition, % at 9.4 µM;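 active = every replicate shows inhibition above about 80%, whatever the replicate mean, limit read from the data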;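 also: 0% = DMSO neutral controls and 100% = 20 µM radicicol positive controls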
tim23-1 inh – inhibits growth of tim23-1 mutant yeast. inhibition, % at 20 µM. S. cerevisiae tim23-1 growth, BacTiter-Glo luminescence, 24 h. 330,000 compounds, 1.3% hits. AID 463212;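 active = growth inhibition of the mutant yeast at or above 50%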;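 also: temperature-sensitive mutant grown at 25 °C; plate controls were DMSO-treated mutant yeast for no effect and medium wells lacking yeast for full effect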
Numbers without * were called inactive; ? = inconclusive; · = no result shown.

SMILES	tim10-1 inh	SKKanGAS inh	NALP3 yeast inh	TIM10 inh	PfHsp90 yeast 2	tim23-1 inh
C/C(=N/NC(=O)c1cc(-c2ccccc2)nc2c(Cl)cccc12)c1cccnc1	14.1	89.5*	16.8	5.8	-4.8	21.0
CC1CCN(c2cc(C#N)c(C#N)cc2[N+](=O)[O-])CC1	13.9	10.1	17.3	2.9	·	-11.7
O=C(c1cc(-c2cccs2)nc2ccccc12)N1CCN(c2ccccc2O)CC1	12.2	68.2*	0.0	15.5	-34.9	43.0
O=C(CCc1nnc2ccc(N3CCC4(CC3)OCCO4)nn12)N1CCCCC1	2.1	-3.3	5.1	10.2	11.4	-5.0
CNC(CC(=O)c1ccc([N+](=O)[O-])cc1)C(Cl)(Cl)Cl (stereo not given)	·	·	·	·	109.3*	·
Cc1c(Cc2ccccc2)c(=O)oc2cc(OCc3ccc(C(=O)O)cc3)ccc12	7.0	54.4*	28.6	14.2	-20.2	30.6
O=C(N/N=C/c1cc([N+](=O)[O-])ccc1O)C(O)(c1ccccc1)c1ccccc1	-10.0	50.6*	25.9	-9.3	1.7	14.7
CCOC(=O)c1nn(-c2cccc(OC)c2)c2nc(Nc3ccccc3)cc(=O)n12	19.1	62.4*	9.6	24.8	-61.0	23.8
CCOC(=O)C1=C(N)Oc2ccc3ccccc3c2C1c1ccc(O)cc1 (stereo not given)	-42.5	?	13.5	6.1	0.1	34.5
Cc1ccc(S(=O)(=O)N2[C@@H](c3ccc4c(c3)OCO4)C(C(=O)O)=C[C@H]2CC2CCCC2)cc1	9.9	·	2.7	6.7	-14.0	24.1
CCN(CC)S(=O)(=O)c1cccc(C(=O)Nc2nc3cc4c(cc3s2)OCCO4)c1	20.5	70.9*	-4.0	14.2	-16.3	19.0
Cc1ccccc1C(=O)Nc1ccc2nc3n(c(=O)c2c1)CCCC3	0.9	-2.8	8.7	7.4	3.9	-0.1
CS(=O)(=O)Nc1ccc(C2=NN(C(=O)C3CCCCC3)C(c3cccs3)C2)cc1 (stereo not given)	33.1	82.6*	4.9	20.1	-42.3	19.4
Cc1ccc(Cn2nnc3c(=O)[nH]c(C4CCN(S(=O)(=O)c5ccccc5F)CC4)nc32)cc1	-14.9	18.3	26.8	13.8	-32.7	3.9
O=c1c2cc(Br)ccc2nc(-c2ccc(Cl)cc2)n1O	·	89.2*	·	·	16.3	·
Cc1nc(NS(=O)(=O)c2ccc(Cl)s2)c2c3c(sc2n1)CCCC3	15.7	63.0*	-5.0	-2.5	-82.0	31.3
CCCn1c(=O)c(C(=O)NNS(=O)(=O)c2ccc(Cl)cc2)c(O)c2ccccc21	-8.6	95.8*	-3.0	2.6	-7.9	27.4
O=[N+]([O-])c1ccccc1S(=O)(=O)NCCSCc1ccco1	12.4	·	7.1	2.0	-2.6	16.5
Cc1ccc(NC(=O)CCOc2ccccc2C)cc1C	22.7	-0.7	36.5	7.8	-11.4	27.9
Cc1cccc(NC(=O)/C=C/c2ccc([N+](=O)[O-])s2)c1	·	10.6	·	·	0.4	·
Cc1ccc(C(=O)N2CCOCC2)cc1S(=O)(=O)N1CCOCC1	6.3	51.0*	10.0	-7.9	11.2	-3.3
COc1cc(/C=C(\C#N)c2nc3ccc(C)cc3[nH]2)c([N+](=O)[O-])cc1OC	16.1	9.7	5.9	22.1	2.1	2.9
O=[N+]([O-])c1cccc(-c2cn3nc(-c4ccccc4)c(-c4ccccc4)nc3n2)c1	10.2	10.5	-18.1	15.2	-5.3	-6.0
Cc1csc(NC(=O)COCC(=O)O)c1-c1nc2ccccc2s1	4.0	50.5*	10.9	15.9	33.3	15.0
Cc1cc(C(=O)O)ccc1-n1c(C)cc(/C=C2\SC(=O)NC2=O)c1C	10.8	14.0	0.5	9.4	-6.1	16.6
COCc1nnc(NC(=O)c2ccc(S(=O)(=O)N(C)C3CCCCC3)cc2)o1	7.2	61.7*	1.4	14.8	-5.4	6.0
Cn1c(CNC(=O)CNC(=O)c2ccc(F)cc2)cc(=O)n(C)c1=O	6.1	56.4*	8.9	5.3	7.4	-1.5
Cc1ccc(NC(=O)CCc2nc3ccccc3c(=O)[nH]2)cc1S(=O)(=O)N1CCOCC1	8.7	-16.0	20.9	0.6	13.2	12.6
COc1ccc(OC)c(NC(=S)NCc2ccccc2OC)c1	22.9	11.5	16.5	14.5	-2.8	26.9
CCOC(=O)C1CCN(C(=S)Nc2ccccc2)CC1	6.1	-5.7	12.1	0.9	6.1	1.3
